The values below come from PubChem BioAssay (NCATS).

Inconclusive results are not listed. Activity calls are given as the source filed them. Calls follow the shape of the dose curve; as a rule, active = well fitted cell-killing curve with a large enough effect; inconclusive = small, poorly fitted or top-dose-only effect, or effect the other way; inactive = no such curve, though single readings can be large or run the other way.

A short description of assay [1]: Quantitative High-Throughput drug screen in 47 multiple myeloma cell lines against the NCATS MIPE library collection: XG1_PLB cell viability assay (AID 1919866). Also: nearly all actives have a fitted effect of over 35% in size. In a few lines:
(§1)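 Inhibition of viability over 48 h was scored by ATP content (CellTiter-Glo) in 500-cell wells. Zero and full viability were defined by media-only and DMSO-only wells.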

A short description of assay [2]: Quantitative High-Throughput drug screen in 47 multiple myeloma cell lines against the NCATS MIPE library collection: VP6_DJ cell viability assay (AID 1919867). Also: nearly all actives have a fitted effect of over 40% in size. Put shortly: as §1
Assay [3] is described as follows: Quantitative High-Throughput drug screen in 47 multiple myeloma cell lines against the NCATS MIPE library collection: UTMC2_PLB cell viability assay (AID 1919868). Also: nearly all actives have a fitted effect of over 55% in size. Particulars: CellTiter-Glo ATP luminescence, 48 h; viability (% of DMSO control): at 45.8 µM (top of the series). In a few lines: as §1
Assay [4] can be described thus: Quantitative High-Throughput drug screen in 47 multiple myeloma cell lines against the NCATS MIPE library collection: PE2_PLB cell viability assay (AID 1919869). Also: nearly all actives have a fitted effect of over 35% in size. In a few lines: as §1
Assay [5] can be described thus: Quantitative High-Throughput drug screen in 47 multiple myeloma cell lines against the NCATS MIPE library collection: PCM6_Riken cell viability assay (AID 1919870). Also: nearly all actives have a fitted effect of over 30% in size. Put shortly:
as §1

Assay [6] is described as follows: Quantitative High-Throughput drug screen in 47 multiple myeloma cell lines against the NCATS MIPE library collection: OPM2_DSMZ cell viability assay (AID 1919872). Also: nearly all actives have a fitted effect of over 30% in size. Put shortly:
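We plated 500 myeloma cells per well, pinned in MIPE 4.0 compounds, and incubated for 48 hours at 37C. ATP was then quantified with CellTiter-Glo, with DMSO and media-only wells defining 100% and 0%.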

Assay [7] is described as follows: Quantitative High-Throughput drug screen in 47 multiple myeloma cell lines against the NCATS MIPE library collection: KMS11_JCRBsus cell viability assay (AID 1919873). Also: nearly all actives have a fitted effect of over 50% in size. In a few lines:
as §1

Assay [8] can be described thus: Quantitative High-Throughput drug screen in 47 multiple myeloma cell lines against the NCATS MIPE library collection: RPMI8226_ATCC cell viability assay (AID 1919871). Also: nearly all actives have a fitted effect of over 30% in size. In a few lines: as §1
A short description of assay [9]: Quantitative High-Throughput drug screen in 47 multiple myeloma cell lines against the NCATS MIPE library collection: KMS28BM_JCRB cell viability assay (AID 1919874). Also: nearly all actives have a fitted effect of over 35% in size. In a few lines: as §1
Potency is read from the fitted curve at half-maximal effect.

Take `CS(=O)(=O)N1CCc2c(-c3cnc(N)nc3)nc(N3CCOCC3)nc21`: the Potency in assay [1] is 372 nM (active); in assay [2], 418 nM (active); in assay [3] it was 1 nM (active); in [4], 296 nM (active); in assay [5], 5260 nM (active); in assay [6] it was 1050 nM (active).

Consider `CCc1c(O)cc(O)c(C(=O)c2ccc(OCCN3CCOCC3)c(OC)c2)c1CC(=O)N(CCOC)CCOC`, for which the Potency was 1180 nM (active) in assay [1]; 1180 nM (active) in [2]; 935 nM (active) in assay [3]; 833 nM (active) in assay [4]; 1320 nM (active) in assay [5]; 1050 nM (active) in assay [6]. Moreover, the Potency in assay [7] is 935 nM (active).

With `CCOC(=O)C1=C(C)NC(=S)NC1c1cccc(O)c1` (stereo unspecified), the Potency in assay [1] is 66.2 nM (active); in assay [2], 29.6 nM (active); in assay [3], 37.2 nM (active); in assay [4], 14.8 nM (active); in assay [5], 37.2 nM (active); in [6] it was 105 nM (active). Further, the Potency in [7] was 16.6 nM (active).

As to `COc1cc(CCc2cc(NC(=O)c3ccc(N4C[C@@H](C)N[C@@H](C)C4)cc3)n[nH]2)cc(OC)c1`, the Potency in assay [1] is 14800 nM (active); in [2] it was 7430 nM (active); in assay [3], 4180 nM (active); in [4] it was 11800 nM (active); in assay [5], 13200 nM (active); in assay [8], 18700 nM (active). Also, the Potency was 4690 nM (active) in assay [7] and 16600 nM (active) in assay [9].

As for `CCOC(=O)N1CCN([N+]([O-])=NOc2ccc([N+](=O)[O-])cc2C#N)CC1`, the Potency in assay [1] is 372 nM (active); in assay [2], 743 nM (active); in [3] it was 526 nM (active); in assay [4] it was 743 nM (active); in assay [5] it was 469 nM (active); in [8], 1050 nM (active). In addition, the Potency in assay [6] is 935 nM (active); in assay [7], 662 nM (active); in assay [9], 935 nM (active).

Turning to `C=CC(=O)Nc1cccc(Nc2nc(NC3CCC(N(C)C)CC3)nc3c2ncn3C(C)C)c1` (stereo unspecified), the Potency is 105 nM (active) in [1]; 235 nM (active) in assay [2]; 132 nM (active) in [3]; 209 nM (active) in [4]; 209 nM (active) in assay [5]; 1050 nM (active) in assay [8]. Moreover, the values for the Potency in assay [6] and in assay [9] were 1870 nM (active) and 209 nM (active), respectively.

`COC[C@H](NC(=O)c1cnc(C)s1)C(=O)N[C@@H](COC)C(=O)N[C@@H](Cc1ccccc1)C(=O)[C@@]1(C)CO1`: the Potency is 74.3 nM (active) in assay [1]; 66.2 nM (active) in assay [2]; 1050 nM (active) in assay [3]; 83.3 nM (active) in assay [4]; 187 nM (active) in assay [5]; 187 nM (active) in assay [8]. Besides, the Potency in assay [7] is 18.7 nM (active); in assay [9], 41.8 nM (active).

With `CN(C)c1ccc(C(=O)NCCCCCCC(=O)NO)cc1`, the Potency was 1180 nM (active) in assay [1]; 148 nM (active) in assay [2]; 332 nM (active) in assay [3]; 2350 nM (active) in assay [4]; 662 nM (active) in [5]; 1870 nM (active) in assay [8]. Moreover, the Potency is 935 nM (active) in [6] and 526 nM (active) in assay [9].

On to `CN(C)CCN1C(=O)c2cccc3cc(N)cc(c23)C1=O`, for which the Potency in assay [1] was 16600 nM (active); in assay [2] it was 14800 nM (active); in [3], 5900 nM (active); in assay [4] it was 20900 nM (active); in [5] it was 16600 nM (active); in assay [8], 16600 nM (active). The Potency in assay [7] is 16600 nM (active).

Regarding `COc1ccc(CCC(=O)c2c(O)cc(O[C@@H]3O[C@H](CO)[C@@H](O)[C@H](O)[C@@H]3O[C@@H]3O[C@@H](C)[C@H](O)[C@@H](O)[C@@H]3O)cc2O)cc1O`, the Potency is 7430 nM (active) in assay [1]; 9350 nM (active) in [2]; 9350 nM (active) in assay [3]; 7430 nM (active) in assay [4]; 7430 nM (active) in [5]. Also, the Potency result in assay [6], in [7] and in assay [9] was “inactive” in each case.

With `Nc1ncn([C@@H]2O[C@H](CO)[C@@H](O)[C@@H]2O)c(=O)n1`, the Potency in assay [1] is 2960 nM (active); in assay [2] it was 11800 nM (active); in assay [3] it was 8330 nM (active); in assay [4], 18700 nM (active); in assay [5], 8330 nM (active); in assay [6], 14800 nM (active). For the same molecule, the Potency in [7] is 14800 nM (active); in assay [9], 16600 nM (active).

Consider `Cn1cc(-c2cnn3c(N)c(Br)c([C@H]4CCCNC4)nc23)cn1`, for which the Potency in assay [1] was 526 nM (active); in assay [2], 662 nM (active); in [3] it was 662 nM (active); in [4] it was 1050 nM (active); in assay [5], 662 nM (active); in [8], 7430 nM (active). The Potency is 5260 nM (active) in assay [7] and 4690 nM (active) in assay [9].

For the molecule `C=CC(=O)Nc1cc(NC(=O)c2ccc(C)c(NC(=O)c3ccno3)c2)cc(C(F)(F)F)c1`, the Potency in assay [1] is 14800 nM (active); in assay [2], 16600 nM (active); in assay [3], 20900 nM (active); in [4], 16600 nM (active); in assay [5] it was 16600 nM (active); in [8], 23500 nM (active). In addition, the Potency in assay [7] is 11800 nM (active).

For the molecule `CN[C@@H]1C[C@H]2O[C@@](C)([C@H]1OC)n1c3ccccc3c3c4c(c5c6ccccc6n2c5c31)C(=O)N[C@H]4O`, the Potency in assay [1] was 148 nM (active); in [2], 46.9 nM (active); in assay [3], 148 nM (active); in assay [4], 118 nM (active); in assay [5] it was 148 nM (active); in assay [8] it was 2090 nM (active). In addition, the Potency in assay [9] is 469 nM (active).

As for `COC(=O)C=CC(=O)OC`, the Potency in [1] was 1320 nM (active); in [2] it was 2640 nM (active); in assay [3], 2350 nM (active); in assay [4], 5260 nM (active); in assay [5], 3320 nM (active). Further, the Potency result in assay [8], in assay [6] and in assay [9] was “inactive” throughout.

Take `O=C(O)C=Cc1ccc(Cn2ccnc2)cc1`: the Potency entry in assay [1], in assay [2], in assay [3], in [4], in assay [5] and in [8] was “inactive” in each case. Besides, the Potency entry in assay [9] was “inactive”.
